In PubChem BioAssay (NCATS):
Records with an inconclusive call do not appear. Where a call stands in place of a potency, no number is given. Activity calls are given as the source filed them. The call rests on the fitted dose curve; in most records, active means well fitted curve in the direction sought with a large enough effect; inconclusive means small, poorly fitted or top-dose-only effect, or another doubt; inactive means no such curve, though single readings can be large; an effect the other way counts as inactive or inconclusive.

These compounds were tested against Alpha-galactosidase (Coffea arabica) (UniProt Q42656) (assay: Counterscreen for Glucocerebrosidase Inhibitors: qHTS Assay for Coffee Bean alpha-Galactosidase at pH 4.5 (AID 957)). Details: purified coffee bean alpha-galactosidase, fluorogenic substrate; series mostly up to 76.9 µM.
Sequence of Alpha-galactosidase (Coffea arabica) (Q42656 whole entry, looked up): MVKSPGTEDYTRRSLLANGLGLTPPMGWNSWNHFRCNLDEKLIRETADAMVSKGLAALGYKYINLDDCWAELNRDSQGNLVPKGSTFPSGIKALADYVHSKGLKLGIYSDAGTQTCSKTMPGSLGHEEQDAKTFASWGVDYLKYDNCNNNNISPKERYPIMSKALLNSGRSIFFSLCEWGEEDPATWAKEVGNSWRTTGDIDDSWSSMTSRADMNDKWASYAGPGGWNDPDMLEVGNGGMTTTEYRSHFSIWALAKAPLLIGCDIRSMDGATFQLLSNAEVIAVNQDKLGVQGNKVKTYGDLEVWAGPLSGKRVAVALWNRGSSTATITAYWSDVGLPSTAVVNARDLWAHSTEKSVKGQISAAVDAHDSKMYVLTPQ
Method in brief: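 AC50 values derive from Hill-equation modeling of concentration-response data, normalized to no-enzyme and full-activity controls. The pH 4.5 citrate assay used 2 nM coffee bean enzyme and 80 uM fluorogenic substrate for 20 min.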

| SMILES | outcome |
| --- | --- |
| CCCn1c(=O)c2[nH]c(C3CCCC3)nc2n(CCCOC(=O)c2ccc(S(=O)(=O)F)cc2)c1=O | inactive |
| CC(=O)NBr | inactive |
| NNC(N)=O | inactive |
| Nc1ccc(CCN2CCN(c3cccc(C(F)(F)F)c3)CC2)cc1 | inactive |
| CC(C)(C)c1cc(C=C(C#N)C#N)cc(C(C)(C)C)c1O | inactive |
| CCCN(CCC)[C@@H]1CCc2cccc(O)c2C1 | inactive |
| CP(=O)(O)C1=CCNCC1 | inactive |
| C[C@@H]1[C@@H]2Cc3ccc(O)cc3[C@@]1(C)CCN2CC1CC1 | inactive |
| NNC(=O)c1ccc(O)cc1 | inactive |

These compounds were tested against Pyruvate kinase PKM (Homo sapiens) (UniProt P14618) (assay: qHTS Assay for Inhibitors of Human Muscle Pyruvate Kinase (AID 958)). Details: purified human PKM enzyme activity; series mostly up to 57.5 µM.
Sequence of Pyruvate kinase PKM (Homo sapiens) (P14618 whole entry, looked up): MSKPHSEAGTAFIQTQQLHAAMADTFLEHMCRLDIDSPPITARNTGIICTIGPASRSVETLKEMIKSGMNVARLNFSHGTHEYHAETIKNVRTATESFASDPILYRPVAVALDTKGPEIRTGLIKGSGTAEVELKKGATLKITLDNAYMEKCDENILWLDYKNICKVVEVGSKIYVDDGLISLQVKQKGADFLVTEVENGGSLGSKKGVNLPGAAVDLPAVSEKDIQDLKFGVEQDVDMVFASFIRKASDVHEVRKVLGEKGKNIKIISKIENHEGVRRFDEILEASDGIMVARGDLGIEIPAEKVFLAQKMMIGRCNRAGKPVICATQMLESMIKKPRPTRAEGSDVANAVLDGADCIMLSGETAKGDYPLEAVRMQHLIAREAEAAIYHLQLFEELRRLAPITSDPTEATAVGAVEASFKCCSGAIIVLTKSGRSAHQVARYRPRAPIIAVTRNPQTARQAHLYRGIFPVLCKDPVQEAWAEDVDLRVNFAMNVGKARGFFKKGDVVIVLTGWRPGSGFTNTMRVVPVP
Method in brief: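 Human PKM2 activity is measured as ATP generation, detected by luciferase-coupled luminescence. The enzyme (0.1 nM) acts on 0.5 mM PEP and 0.1 mM ADP for 1 h at ambient temperature; data are normalized to uninhibited and full-inhibition wells.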

| SMILES | Potency |
| --- | --- |
| CN(N=O)c1ccc(O)c(O)c1 | inactive |
| O=C(O)c1cc[c]([Hg][Cl])cc1 | 2.51 µM (active) |
| O=c1c2ccccc2[se]n1-c1ccccc1 | 10 µM (active) |
| CN(N=O)c1cc(O)ccc1O | inactive |
